Some test systems named below: NCI-H23 lung; NCI-H226 lung; NCI-H322M lung; HOP-62 NSCLC; NCI-H460 lung; HOP-92 NSCLC; NCI-H522 lung; A549/ATCC NSCLC; 786-0 renal; DU-145 prostate; K-562 leukemia; MALME-3M melanoma; MDA-MB-231 breast; RXF 393 renal; SF-268 CNS; SF-539 CNS; UACC-257 melanoma; M14 melanoma; COLO 205 colon; SF-295 CNS.
Common to all, as to assay: NCI-60 one-dose screen, 48 h (100 = growth as untreated, 0 = no growth, -100 = all killed)
Common to all, as to conditions: 10 µM unless noted

The panel holds about 83,000 compounds, 20% with a hit somewhere; the sample as a whole holds those more often.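 Cell lines were cultured in 96-well plates, exposed to a single compound concentration, and assessed for percent growth 48 hours later.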 Unmarked numbers belong to inactive results. Calls of active or inactive are those of the source. The calls were made as follows: active = growth percent below 10; inactive = the rest.

Regarding `C#CC[C@@H]1C[C@]2(C)[C@H]3CC[C@@H]4[C@H]5C(C(=C)C)CC[C@]5(C(=O)NCCCN5CCN(CCCN)CC5)CC[C@@]4(C)[C@]3(C)CC[C@H]2C(C)(C)[C@H]1OC(C)=O` (stereo not given in full), the growth in the assay with NCI-H23 lung was 3.21% (active); in the assay on NCI-H226 lung it was 87.4%; in the assay on NCI-H322M lung, -81.2% (active); in the assay with HOP-62 NSCLC it was -59.7% (active); with NCI-H460 lung, -77% (active); in the assay with HOP-92 NSCLC it was -78.3% (active). Further, the growth was 4.62% (active) in the assay with NCI-H522 lung; -61.9% (active) in the assay with A549/ATCC NSCLC; -97.5% (active) in the assay with 786-0 renal; -92% (active) in the assay with DU-145 prostate; -19.8% (active) in the assay on K-562 leukemia; 67.8% in the assay on MALME-3M melanoma. In addition, the growth in the assay with MDA-MB-231 breast was -83.3% (active); with RXF 393 renal, -87.4% (active); with SF-268 CNS, 85.5%; in the assay with SF-539 CNS, -91.3% (active); with UACC-257 melanoma, 72.1%; with M14 melanoma, -80.5% (active).
Consider `COc1ccc2c(c1)CCCC21C(=O)Nc2ccccc21` (stereo not given), for which the growth was 101% with NCI-H23 lung; 102% in the assay with NCI-H226 lung; 91.6% in the assay with NCI-H322M lung; 96.5% with HOP-62 NSCLC; 115% with NCI-H460 lung; 99.3% in the assay with HOP-92 NSCLC. In addition, the growth in the assay with NCI-H522 lung is 83.2%; in the assay on A549/ATCC NSCLC, 95.2%; with 786-0 renal, 99.3%; in the assay with DU-145 prostate it was 103%; in the assay on MALME-3M melanoma it was 102%; with MDA-MB-231 breast it was 99.4%. The growth in the assay with RXF 393 renal was 110%; in the assay on SF-268 CNS, 86.6%; in the assay with SF-539 CNS it was 101%; with UACC-257 melanoma, 110%; in the assay on M14 melanoma, 109%.
On to `Cc1ccccc1N1C(c2ccccc2)=NNC12C=CC(=O)c1c(O)cccc12` (stereo not given), for which the growth is 31.4% in the assay on NCI-H23 lung; 87.8% with NCI-H226 lung; 99.1% with NCI-H322M lung; 31.1% with HOP-62 NSCLC; 89.6% with NCI-H460 lung; 137% in the assay on HOP-92 NSCLC. Further, the growth is 54.6% in the assay on NCI-H522 lung; 68.1% in the assay on A549/ATCC NSCLC; 95.7% in the assay on COLO 205 colon; 94.9% with DU-145 prostate; 63.3% with K-562 leukemia; 75.1% in the assay with MALME-3M melanoma. Moreover, the growth was 73.5% in the assay with MDA-MB-231 breast; 115% in the assay on RXF 393 renal; 76.7% in the assay on SF-268 CNS; 54.5% in the assay with SF-295 CNS; 76.2% in the assay with SF-539 CNS; 45.3% in the assay on UACC-257 melanoma. For the same compound, the growth in the assay with M14 melanoma was 75.5%.
Consider `Clc1ccc(Nc2ncnc3c2sc2ncccc23)cc1`, for which the growth was 3.68% (active) in the assay with NCI-H23 lung; 31.5% in the assay on NCI-H226 lung; 45.9% in the assay on NCI-H322M lung; 15.7% in the assay on HOP-62 NSCLC; 10.3% in the assay with NCI-H460 lung; 50.4% in the assay on HOP-92 NSCLC. In addition, the growth in the assay on NCI-H522 lung is 31.5%; in the assay with A549/ATCC NSCLC, 27.9%; in the assay on 786-0 renal it was 13.6%; in the assay with DU-145 prostate, 20.2%; in the assay with K-562 leukemia it was 46.6%; in the assay on MALME-3M melanoma it was 65.6%. Moreover, the growth was 63.9% in the assay with MDA-MB-231 breast; 32.9% with RXF 393 renal; 23% with SF-268 CNS; 19.1% in the assay on SF-295 CNS; 6.42% (active) in the assay on SF-539 CNS; 41.6% with UACC-257 melanoma. Besides, in the assay with M14 melanoma, the growth is -21.5% (active).
In the case of `C#CC[C@@H]1C[C@]2(C)[C@H]3CC=C4[C@H]5[C@@H](C)[C@H](C)CC[C@]5(C(=O)NCCCN5CCN(CCCN)CC5)CC[C@@]4(C)[C@]3(C)CC[C@H]2C(C)(C)[C@H]1OC(C)=O`, the growth is 19.8% in the assay with NCI-H23 lung; 86.5% in the assay with NCI-H226 lung; -48.2% (active) in the assay on NCI-H322M lung; 58.9% with HOP-62 NSCLC; -60.7% (active) in the assay on NCI-H460 lung; -20.5% (active) in the assay with HOP-92 NSCLC. The growth in the assay with NCI-H522 lung is -55.4% (active); in the assay with A549/ATCC NSCLC, -23.5% (active); in the assay with 786-0 renal it was -97% (active); in the assay on DU-145 prostate it was 0.421% (active); with K-562 leukemia, -23.3% (active); in the assay on MALME-3M melanoma it was -81% (active). In addition, the growth was -70.4% (active) in the assay on MDA-MB-231 breast; -82.1% (active) with RXF 393 renal; 85% with SF-268 CNS; -94% (active) in the assay with SF-539 CNS; -32.1% (active) in the assay on UACC-257 melanoma; -69.2% (active) in the assay on M14 melanoma.
For the compound `O=c1[nH]c2cc(Cl)c(Cl)cc2o1`, the growth in the assay with NCI-H23 lung is 108%; in the assay on NCI-H226 lung it was 90.5%; in the assay with NCI-H322M lung, 109%; in the assay on HOP-62 NSCLC, 96.8%; in the assay on NCI-H460 lung it was 109%; in the assay with HOP-92 NSCLC it was 101%. The growth is 103% in the assay on NCI-H522 lung; 114% with A549/ATCC NSCLC; 97.1% in the assay on 786-0 renal; 113% with DU-145 prostate; 102% with K-562 leukemia; 117% in the assay with MALME-3M melanoma. The growth was 100% in the assay on MDA-MB-231 breast; 135% with RXF 393 renal; 103% with SF-268 CNS; 55.9% with SF-295 CNS; 105% with SF-539 CNS; 114% in the assay with UACC-257 melanoma. The growth in the assay on M14 melanoma was 105%.
For the compound `C/C(=N\OC(=O)Nc1ccccc1)c1ccccc1`, the growth in the assay on NCI-H23 lung is 105%; in the assay with NCI-H226 lung, 95.2%; in the assay with NCI-H322M lung, 99.1%; in the assay with HOP-62 NSCLC, 118%; with NCI-H460 lung, 103%; in the assay with HOP-92 NSCLC, 126%. Also, the growth in the assay on NCI-H522 lung was 98.6%; in the assay on A549/ATCC NSCLC, 88.3%; with 786-0 renal, 99.3%; in the assay on DU-145 prostate it was 97.1%; with K-562 leukemia it was 96.6%; in the assay with MALME-3M melanoma, 107%. Moreover, the growth in the assay on MDA-MB-231 breast was 107%; in the assay on RXF 393 renal, 87.2%; in the assay with SF-268 CNS it was 104%; in the assay on SF-539 CNS, 105%; in the assay on UACC-257 melanoma, 102%; in the assay with M14 melanoma it was 103%.
Turning to `Oc1ccc(-c2cnc(-c3ccccc3)[nH]2)c(O)c1`, the growth is 108% in the assay with NCI-H23 lung; 86.2% in the assay with NCI-H226 lung; 94.9% in the assay on NCI-H322M lung; -12.1% (active) in the assay with HOP-62 NSCLC; 110% in the assay with NCI-H460 lung; 58.7% in the assay on HOP-92 NSCLC. Further, the growth with NCI-H522 lung was 99.8%; with A549/ATCC NSCLC, 24.8%; with COLO 205 colon, 117%; in the assay with DU-145 prostate it was 157%; with K-562 leukemia it was 94.7%; with MALME-3M melanoma, 76.5%. Further, the growth was 92.1% with MDA-MB-231 breast; 100% in the assay with SF-268 CNS; 107% with SF-539 CNS; -22.6% (active) with UACC-257 melanoma; 119% with M14 melanoma.

(Values after PubChem BioAssay (NCI).)
